SARS PLpro yeast – blocks SARS-CoV papain-like protease in a yeast assay; AID 485353; 330,000 tested, 0.19% active; S. cerevisiae expressing SARS-CoV PLpro, growth rescue; Potency, µM (highest dose often 32.9 µM), inactives show at the top dose activity, positive = growth rescue, actives largely listed as activators; calls by dose curve; note: 0% is about no effect; nearly all actives have a fitted effect of over 55% in size
Pf growth 96h – P. falciparum growth inhibition at 96 hour, primary screen for plastid delayed-death inhibitors; P. falciparum luciferase reporter growth, 96 h; AID 504834; Potency, µM (series often up to 28.7 µM), for inactives: at the top dose activity change, negative = inhibition, actives largely listed as inhibitors; 320,000 tested, 6.9% active; note: % is set by controls: 0 for no effect and ±100 for the full control effect
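Two parasite generations (96 h, 37 C, 5% CO2) of compound exposure in infected erythrocytes (0.05% parasitemia, 2% hematocrit). Luciferase-reporter P. falciparum; decreased luminescence indicates inhibited growth, aimed at apicoplast-acting delayed death.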
Pf growth 48h – inhibits P. falciparum growth in the first generation, 48 h. P. falciparum luciferase growth in erythrocytes, 48 h. Potency, µM (highest dose often 28.7 µM), for inactives: at the top dose activity change, negative = inhibition, usual class: inhibitors. 310,000 tested, 5.9% active. AID 504832; note: % is set by controls: 0 for no effect and ±100 for the full control effect
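Luminescence readout; reporter = integrated firefly luciferase in P. falciparum. RBC culture at 2% hematocrit, 0.1% parasitemia final, 37 C/5% CO2; decreased signal taken as growth inhibition.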
AMA1-RON2 inh – AMA1-RON2 (P. falciparum) interaction inhibition. 360,000 tested, 0.2% active. AlphaScreen AMA1-biotinylated RON2 peptide binding. Potency, µM (series often up to 58.2 µM), without a hit: at the top dose activity change, negative = inhibition, usual class: inhibitors. AID 720542;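 note: 0% = vehicle wells and -100% = peptide control; nearly all actives have a fitted effect of over 45% in size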
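AMA1 (3D7) with his tag at 25 nM final met compounds first, then biotinylated RON2 peptide at 25 nM; detection used donor plus acceptor beads, 10 µg/mL apiece, read by AlphaScreen after 30 min at room temperature.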
* marks the source's active call; other numbers are inactive results; [ ] = another dose, or the depositor's remark. Most compounds without a hit are left out; they make up all but 9.4% or so of the library. Unless noted, calls come from the whole dose curve; as a rule, active = well fitted curve in the direction sought with a large enough effect; inconclusive = small, poorly fitted or top-dose-only effect, or another doubt; inactive = no such curve, though single readings can be large; an effect the other way counts as inactive or inconclusive. Potency is the fitted concentration of half-maximal effect.

How did CN(c1ccc(C(=O)N2CCN(c3ccccc3F)CC2)cc1)S(=O)(=O)c1ccccc1 do in these assays?
SARS PLpro yeast: -2.6%; Pf growth 96h: -2.6%; Pf growth 48h: 34.3%; AMA1-RON2 inh: -8.6%

What do the screens show for `COc1ccc(CC(=O)Nc2cc(C)on2)cc1`?
SARS PLpro yeast: -4.4%; Pf growth 96h: 36.8%; Pf growth 48h: 12.3%; AMA1-RON2 inh: -2.4%

What do the screens show for `CCOC(=O)Cc1nnc(Nc2ccc(C)cc2)c2ccccc12`?
SARS PLpro yeast: -24.2%; Pf growth 96h: 10.4µM*; Pf growth 48h: -6.4%; AMA1-RON2 inh: -12.7%

How did Cc1ccc(C)c(-n2c(SCC(=O)N3CCC(C(=O)O)CC3)nnc2-c2cccc(Cl)c2)c1 do in these assays?
SARS PLpro yeast: -1.1%; Pf growth 96h: -53.1%[5.75 µM]; Pf growth 48h: inconclusive; AMA1-RON2 inh: -5.7%

How did CN(C)CC/C=C1/c2ccccc2Sc2c(O)cc(Cl)cc21 do in these assays?
SARS PLpro yeast: 15.7%; Pf growth 96h: 0.828µM*; Pf growth 48h: inconclusive; AMA1-RON2 inh: -17.7%

How did O=C(CN1CCN(C2CCCCC2)CC1)c1ccc2cc[nH]c2c1 do in these assays?
SARS PLpro yeast: -4.4%; Pf growth 96h: 4.65µM*; AMA1-RON2 inh: 5.1%

Results for O=C(Nc1ccccc1)Nc1nnc(-c2ccccc2)o1 ?
SARS PLpro yeast: 1.0%; Pf growth 96h: inconclusive; Pf growth 48h: 36.0%; AMA1-RON2 inh: 4.6%

Results for CC(=O)Oc1ccc(C(=O)Nc2ccc3c(c2)C(=O)N(CCC(=O)O)C3=O)cc1 ?
SARS PLpro yeast: -1.2%; Pf growth 96h: 11.7µM*; AMA1-RON2 inh: -1.8%

Results for Cc1c(C(=O)Nc2ccc3c(c2)OCO3)sc2nc(-c3ccccc3)cn12 ?
SARS PLpro yeast: 5.7%; Pf growth 96h: inconclusive; Pf growth 48h: 13.1µM*; AMA1-RON2 inh: 0.0%

Results for C#CCOCCOCCOCCNc1nc(N2CCN(C(=O)[C@H](CCCN=C(N)N)n3cc(C(N)[C@@H](C)CC)nn3)CC2)nc(N2CCN(C(=O)[C@H](CCC(=O)O)n3cc([C@@H](N)CC(N)=O)nn3)CC2)n1 (stereo not given in full) ?
SARS PLpro yeast: 3.9%; AMA1-RON2 inh: 21.9%

What do the screens show for `COc1ccc(NC(=O)c2ccc(=O)[nH]c2)cc1S(=O)(=O)N1CCOCC1`?
SARS PLpro yeast: 2.6%; Pf growth 96h: 5.5%; Pf growth 48h: 8.9%; AMA1-RON2 inh: 10.3%

How did CCCCn1nnc(NC(=O)C(c2ccccc2)c2ccccc2)n1 do in these assays?
SARS PLpro yeast: 0.0%; Pf growth 96h: inconclusive; Pf growth 48h: -14.6%; AMA1-RON2 inh: -0.3%

How did COC(=O)/C(=C1/Oc2cc(C)oc(=O)c2S1)C(F)(F)F do in these assays?
SARS PLpro yeast: -34.5%; Pf growth 96h: inconclusive; Pf growth 48h: inconclusive; AMA1-RON2 inh: 18.9%

How did CCOC(=O)c1c(NC(=O)COC(=O)c2ccc([N+](=O)[O-])cc2)sc(C(=O)N(C)C)c1C do in these assays?
SARS PLpro yeast: -1.2%; Pf growth 96h: 11.9%; Pf growth 48h: -25.5%; AMA1-RON2 inh: 1.5%

How did CCSc1nnc(-c2ccc(S(=O)(=O)N3CCCC3)cc2)n1C do in these assays?
SARS PLpro yeast: 0.0%; Pf growth 96h: -51.6%; Pf growth 48h: inconclusive; AMA1-RON2 inh: 11.2%

How did COc1ccc(/C=C/CN2CCN(Cc3cccc(OC)c3)C(CCO)C2)cc1 (stereo not given) do in these assays?
SARS PLpro yeast: -0.1%; Pf growth 96h: inconclusive; Pf growth 48h: inconclusive; AMA1-RON2 inh: -2.3%

What do the screens show for `CCC1(C)N([O-])C(C)=C(c2ccccc2)[N+]1=O` (stereo not given)?
SARS PLpro yeast: -6.5%; Pf growth 96h: 0.0928µM*; AMA1-RON2 inh: 9.0%

Results for COc1ccc(NC(=O)c2c(OC)cccc2OC)c(OC)c1 ?
SARS PLpro yeast: -1.7%; Pf growth 96h: inconclusive; Pf growth 48h: 4.65µM*; AMA1-RON2 inh: -20.1%

What do the screens show for `CCOC(=O)c1ccccc1NC(=O)N1CCn2c(C)ccc2C1CC` (stereo not given)?
SARS PLpro yeast: -2.8%; Pf growth 48h: 0.0%; AMA1-RON2 inh: -0.8%

What do the screens show for `Cc1noc(C)c1S(=O)(=O)N1CCCC(C(=O)NCCc2ccc(Cl)cc2)C1` (stereo not given)?
SARS PLpro yeast: 0.7%; Pf growth 48h: 11.7µM*; AMA1-RON2 inh: -4.9%

Results for COc1ccc(C)cc1NC(=O)C1CCN(S(=O)(=O)c2cccc3cccnc23)CC1 ?
SARS PLpro yeast: -8.6%; Pf growth 96h: 21.3%; Pf growth 48h: inconclusive; AMA1-RON2 inh: 5.7%

Results for CC1CCCC(NC(=O)c2cn(C)c3ccc(S(=O)(=O)N4CCCC4)cc3c2=O)C1C (stereo not given) ?
SARS PLpro yeast: -0.5%; Pf growth 96h: 7.4%; Pf growth 48h: inconclusive

What do the screens show for `COC(=O)Cn1c(=NC(=O)c2ccc(S(=O)(=O)N3CCOCC3)cc2)sc2cc(S(N)(=O)=O)ccc21`?
SARS PLpro yeast: 0.4%; Pf growth 96h: inconclusive; Pf growth 48h: inconclusive; AMA1-RON2 inh: 13.4%

Results for COc1ccc(CCNC(=O)c2cc(-c3cc(C)cc(C)c3O)n[nH]2)cc1OC ?
SARS PLpro yeast: 0.1%; Pf growth 96h: inconclusive; Pf growth 48h: inconclusive; AMA1-RON2 inh: 107.8%

How did CCCC1CC(CSC(=N)N)OC1=O (stereo not given) do in these assays?
SARS PLpro yeast: 14.1µM*; Pf growth 96h: 34.8%; AMA1-RON2 inh: 9.9%

Results for O=[N+]([O-])c1ccc(NC(=S)NCCc2ccc(Cl)cc2)cc1 ?
SARS PLpro yeast: -29.5%; Pf growth 96h: 1.85µM*; Pf growth 48h: 2.33µM*; AMA1-RON2 inh: 3.0%

What do the screens show for `CC(=O)Nc1ccc2nc(NC(=O)CS(=O)(=O)c3ccccc3)sc2c1`?
SARS PLpro yeast: 1.5%; Pf growth 96h: -4.6%; Pf growth 48h: -1.5%; AMA1-RON2 inh: 3.0%

How did Cc1ccc2nc(-c3cccc(Br)c3)cc(C(=O)NC3=NCCS3)c2c1 do in these assays?
SARS PLpro yeast: -0.9%; Pf growth 96h: 45.5%; Pf growth 48h: 4.65µM*; AMA1-RON2 inh: 23.0%

What do the screens show for `COCCNc1oc(/C=C/c2ccccc2OC)nc1S(=O)(=O)c1ccccc1`?
SARS PLpro yeast: -0.9%; Pf growth 96h: 7.38µM*; Pf growth 48h: 9.28µM*; AMA1-RON2 inh: 31.9%

What do the screens show for `CC(C)(C)NC(=O)CN(CC1CCCO1)C(=O)CNS(=O)(=O)c1ccc(F)cc1` (stereo not given)?
SARS PLpro yeast: -0.3%; Pf growth 96h: 24.4%; Pf growth 48h: 1.0%; AMA1-RON2 inh: 10.6%

Results for CCC(NC(=S)NC1CCCCC1)c1ccc(C)cc1 (stereo not given) ?
SARS PLpro yeast: -5.3%; Pf growth 96h: 7.38µM*; Pf growth 48h: inconclusive

Results for COc1ccc(S(=O)(=O)N2CCC(C(=O)Nc3ccc(F)cc3)CC2)c2cccnc12 ?
SARS PLpro yeast: -1.1%; Pf growth 96h: 0.3%; Pf growth 48h: 1.04µM*; AMA1-RON2 inh: 5.4%

Source: PubChem BioAssay
